Laboratory results from PubChem BioAssay (NCI).
About 83,000 compounds went through this panel and 20% of them were active in at least one assay; those are over-represented in the sample as a whole.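 Method: cells in 96-well plates; compound added at one concentration; 48 h incubation; percent growth measured; values under 10 scored active.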 The source made the active and inactive calls.

tested on: HCT-15 colon; test: NCI-60 one-dose screen, 48 h (100 = growth as untreated, 0 = no growth, -100 = all killed); details: 10 µM
Protocol: Growth inhibition of the HCT-15 human tumor cell line is measured as a screen for anti-cancer activity. Cells are grown in 96 well plates and exposed to the test compound for 48 hours. Compounds are tested at a single concentration, which is 10^-5 M for most compounds. The reported endpoint is percent growth (GI% or GIPRCNT), where numbers from 0 - 100% represent growth inhibition, and numbers from -100% - 0 represent cell death. For example, a value of 40 represents 60% growth inhibition. A value of 0 means no net growth occurred over the course of the experiment. A value of -40 indicates 40% of cells at the beginning of the experiment died by the end of the experiment. A value of -100 means all cells are dead at the end of the experiment.
NCI-60 Human Tumor Cell Lines Screen was performed using the standard one-dose NCI protocol, which is described in more detail at https://dtp.cancer.gov/discovery_development/nci-60/default.htm.
Compounds with GIPRCNT values below 10 were considered active. Activity score was based on GIPRCNT using the following formula: […]
Score is 0 for GIPRCNT values of 100 or above, 50 for GIPRCNT values of 0, and 100 for GIPRCNT values of -100.

**Q.** Which growth does the source give for `O=C1Nc2ccc(Cl)cc2/C1=C/c1ccc(OCc2ccc(Br)cc2F)cc1` here?
**A.** 45.7% (inactive)

**Q.** How did the growth turn out when `C/C(=C\c1ccc(O)cc1O)c1ccc2ccc(O)cc2[o+]1` was run?
**A.** 12.3% (inactive)

**Q.** With `O=C1Nc2cc(Cl)ccc2/C1=C/c1ccc(OCc2ccc(Br)cc2F)cc1` as the compound, how does the growth read?
**A.** -31.8% (active)

**Q.** Which growth does the source give for `CCOC(=O)CNC(=O)CN(Cc1ccccc1)C(=O)[C@@]1(C)CCC[C@]2(C)[C@H]3CC4C(C(C)C)=C[C@]3(CC[C@H]21)[C@@H]1C(=O)CCC(=O)[C@H]41` here?
**A.** 17.6% (inactive)

**Q.** How did the growth turn out when `Cc1cc2c(c(O)c1Br)-c1ncoc1C(=O)[C@]1(C)CC[C@H](C(C)C)[C@H]21` was run?
**A.** 7.31% (active)

**Q.** With `Cc1ccc(C(=O)Nc2ccc(-n3c(C)nc4c(cnn4-c4ccccc4)c3=O)cc2)cc1` as the compound, how does the growth read?
**A.** 75.3% (inactive)

**Q.** For `CC(=O)c1ccc(NC(=O)NCn2c(=O)[nH]c3ccccc3c2=O)cc1`, which growth is on record?
**A.** 101% (inactive)

**Q.** For `COc1ccc2[nH]cc(/C=N/Nc3cccc(Cl)n3)c2c1`, which growth is on record?
**A.** 29.6% (inactive)

**Q.** For `O=c1cc(-c2ccccc2)oc2cc(OCCCNCc3ccccc3)cc(O)c12`, which growth is on record?
**A.** -67.1% (active)

**Q.** With `Cc1ccc2nc3c(nc2c1)c1cc(I)ccc1n3CCN(C)C` as the compound, how does the growth read?
**A.** 10.1% (inactive)

**Q.** `NC1=NC(c2ccccc2Cl)N=C(Nc2nn[nH]n2)N1` (stereo not given) was tested. Which growth did it give?
**A.** 103% (inactive)

**Q.** With `C/C(=N\N=C\c1ccc(Cl)c([N+](=O)[O-])c1)c1ccc2c(c1)Nc1ccccc1S2` as the compound, how does the growth read?
**A.** 50.8% (inactive)

**Q.** With `O=C(CNc1nc(-c2ccccc2)cs1)Nc1ccc(Cl)cc1[N+](=O)[O-]` as the compound, how does the growth read?
**A.** -78.5% (active)

**Q.** `O=C(CSc1nnc(-c2ccc3nc(-c4ccc(Cl)cc4)[nH]c3c2)o1)Nc1ccc(Br)cc1` was tested. Which growth did it give?
**A.** -64.2% (active)

**Q.** For `O=C(Cn1cc(CSc2nnc3oc4ccccc4n23)nn1)Nc1ccc(Br)cc1`, which growth is on record?
**A.** 82.5% (inactive)

**Q.** Which growth does the source give for `CN1CCO/C1=C(/NC(=O)c1ccc(Cl)cc1)[P+](c1ccccc1)(c1ccccc1)c1ccccc1` here?
**A.** 107% (inactive)

**Q.** For `O=C(CSc1nnc(-c2ccc3nc(-c4ccccc4)[nH]c3c2)o1)Nc1ccc(Cl)cc1`, which growth is on record?
**A.** 15.7% (inactive)

**Q.** With `COc1cc(/C=C/C(=O)c2ccc(NC(=O)CSc3nnc(-c4c[nH]c5ccccc45)n3-c3ccccc3)cc2)cc(OC)c1OC` as the compound, how does the growth read?
**A.** 23.5% (inactive)

**Q.** `[2H]C([2H])([2H])Oc1ccc2ncc(C#Cc3cncc(C(=O)Nc4ccc(CN5CCN(C)CC5)c(C(F)(F)F)c4)c3)n2n1` was tested. Which growth did it give?
**A.** -87.7% (active)

**Q.** With `COc1ccc(CCN2C(=O)/C(=C/c3csc(C#N)n3)SC2=S)cc1` as the compound, how does the growth read?
**A.** -51.7% (active)

**Q.** How did the growth turn out when `COc1ccccc1C(=O)NNC(=O)CSc1nc2c(c(=O)[nH]1)CCCC2` was run?
**A.** 110% (inactive)

**Q.** For `COc1nccnc1NS(=O)(=O)c1ccc(NC2=C(Cl)C(=O)c3nc(C)ccc3C2=O)cc1`, which growth is on record?
**A.** 93.7% (inactive)

**Q.** `Cc1cc(=O)oc2cc(OCCCCOc3ccc(/C=C/C(=O)Nc4ccccc4[N+](=O)[O-])cc3)ccc12` was tested. Which growth did it give?
**A.** 104% (inactive)

**Q.** Which growth does the source give for `CCN1CCN(c2ccc(NC(=O)Nc3ccc(-c4cc(C(=O)NC(C)C)c5ncccc5n4)cc3)cc2C(F)(F)F)CC1` here?
**A.** -93.5% (active)

**Q.** With `Cc1ccc(-c2nc(Nc3ccc(C)c(S(N)(=O)=O)c3)c3ccccc3n2)cc1` as the compound, how does the growth read?
**A.** 50.7% (inactive)

**Q.** For `Cc1ccc(-c2nc3ccc(C(=O)N=Nc4c(O)[nH]c5ccc([N+](=O)[O-])cc45)cc3[nH]2)cc1`, which growth is on record?
**A.** 104% (inactive)

**Q.** Which growth does the source give for `COc1ccccc1[C@H]1C(C(=O)c2ccc(Cl)cc2)C2(N[C@@H]1c1ccccc1)C(=O)Nc1ccc(Cl)cc12` (stereo not given in full) here?
**A.** 7.83% (active)

**Q.** `O=C1Nc2ccc(Cl)cc2/C1=C/c1cccc(OCc2ccccn2)c1` was tested. Which growth did it give?
**A.** -66.8% (active)

**Q.** With `O/N=C(\CSc1nnc(-c2c[nH]c3ccccc23)n1-c1ccccc1)c1ccc(Br)cc1` as the compound, how does the growth read?
**A.** -92.8% (active)

**Q.** How did the growth turn out when `O=C(Nc1cccc(C(F)(F)F)c1)c1cncc(C#Cc2cnc3cccnn23)c1` was run?
**A.** 37.7% (inactive)

**Q.** Which growth does the source give for `CS(=O)(=O)Nc1ccc(-c2ccc3c(c2)ncn3-c2ccc(NC(=O)Nc3ccc(Br)cc3)cc2)cc1` here?
**A.** 8.63% (active)

**Q.** Which growth does the source give for `O=c1[nH]c2ccccc2cc1CSc1ccc(Nc2nccc(-c3ccc(C(F)(F)F)cc3)n2)cc1` here?
**A.** 29.7% (inactive)

**Q.** `COC[C@@H](CC(C)C)N=C1NC(=O)/C(=C/c2ccc3ncoc3c2)N1` was tested. Which growth did it give?
**A.** 1.92% (active)

**Q.** How did the growth turn out when `O=C(Nc1cccc(C(F)(F)F)c1)c1cncc(C#Cc2cnc3ccc(N4CCOCC4)nn23)c1` was run?
**A.** -16.7% (active)

**Q.** For `CN1CCN(Cc2ccc(C(=O)Nc3cccc(Nc4ccc5c(O)cccc5n4)c3)cc2C(F)(F)F)CC1`, which growth is on record?
**A.** -25.4% (active)

**Q.** Which growth does the source give for `O=C(CSc1nnc(-c2c[nH]c3ccccc23)n1-c1ccccc1)Nc1ccc(C(=O)/C=C/c2ccc(Cl)cc2)cc1` here?
**A.** 59.3% (inactive)

**Q.** For `CC(=O)Nc1nc(-c2ccc(N3CCN(C)CC3)c(NS(=O)(=O)c3ccc(C(F)(F)F)cc3)c2)cs1`, which growth is on record?
**A.** -67.7% (active)

**Q.** How did the growth turn out when `O=C1NC(=NC23CC4CC(CC(C4)C2)C3)N/C1=C\c1ccc2ncsc2c1` was run?
**A.** -3.34% (active)

**Q.** With `CCCCCCCCCCCCCCCCCCCC(=O)NCCc1c[nH]c2ccc(OC(=O)CCCC(=O)OCCOOCCOOCCOOCCOOCCOOCCOOCCOOCCOOCCOOCCOOCCOOCCOC)cc12` as the compound, how does the growth read?
**A.** 56% (inactive)

**Q.** For `COc1ccc(-c2cc(C(=O)N=Nc3c(O)[nH]c4ccc(F)cc34)c3ccccc3n2)cc1`, which growth is on record?
**A.** 21.5% (inactive)
